# Results filed as inconclusive are left out. Unmarked numbers belong to inactive results. Calls of active or inactive are those of the source. Calls come from the whole dose curve; as a rule, active = well fitted inhibition curve with a large enough effect; inconclusive = small, poorly fitted or top-dose-only effect; inactive = flat fitted curve, though single readings scatter.
# Biological target: Luciferin 4-monooxygenase (Photuris pensylvanica) (UniProt Q27757)
# Test: Secondary Assay for Luciferase (Kinase-Glo TM) Inhibition Counterscreen;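 for activity, negative = inhibition: 0% = DMSO only and -100% = 40 µM SIB 1757 full inhibition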
# Conditions: Kinase-Glo luciferase enzyme, luminescence; series mostly up to 58.1 µM; activity, negative = inhibition: at the top concentration
# Method: NIH Chemical Genomics Center [NCGC] Malcolm Walkinshaw, Hugh Morgan, Linda Gilmore University of Edinburgh, UK MLPCN Grant: 1 R03 MH085697-01 NCGC Assay Overview: Luciferase (Kinase-Glo, Promega Corporation) was assayed for its ability to generate light using ATP and luciferin as substrates. The ATP concentration in the assay (10 uM) was within the linear range of enzyme activity for the assay conditions used. This assay was used as an counter screen for human pyruvate kinase M2 isoform.
# NCGC Assay Protocol Summary: Four uL of substrate mix (final concentration, 50 mM imidazole pH 7.2, 50 mM KCl, 7 mM MgCl2, 10 uM ATP, 0.01% Tween 20, 0.05% BSA) was dispensed into white 1536 well plates. Twenty-three nL of compound was delivered by a pin tool and 2 uL of luciferase detection mix (Kinase-Glo, Promega)) was added. Following 8-minute incubation at ambient temperature, luminescence was measured by a ViewLux (Perkin Elmer) at 5 seconds exposure/plate. Data were normalized to the controls for basal activity (DMSO only) and 100% inhibition (40 uM SIB 1757) and curve fitting was performed using Hill equation.
# Potency is the fitted concentration of half-maximal effect.
Compound,"activity, negative = inhibition [%]",Potency
CC(=O)N(C1=C(Cl)C(=O)c2ccccc2C1=O)C1CCCCC1,-12.8,
c1ccc(C2=NNC(=NC3CC3)SC2)cc1,,3.26 µM (active)
Cc1ccc(NS(=O)(=O)c2ccc3c(ccn3C)c2)cc1C,1.35,
Cc1c(C(=O)NC(=S)Nc2ccc(NC(=O)c3cccs3)cc2)oc2ccccc12,-3.45,
Cc1cc(N2C(=O)c3ccccc3C2=O)n[nH]1,1.57,
Cc1ccc(NS(=O)(=O)c2ccc3c(c2)CCC(=O)N3)cc1C,-1.08,
CC(=O)N(C1=C(Cl)C(=O)c2ccccc2C1=O)c1ccc(C(=O)O)cc1,-4.24,
O=C1c2ccccc2C(=O)N1c1cnc2ccccc2c1,0.332,
O=C1c2ccccc2C(=O)N1Cc1ccccc1,-0.279,
CC(C)CN=Cc1c(O)c([N+](=O)[O-])cc2oc3c(c12)CCCC3,-0.0817,
CN(C)c1cccc(S(=O)(=O)N2CCN(S(=O)(=O)c3ccc4c(c3)OCCO4)CC2)c1,-3.54,
O=C1c2ccccc2C(=O)N1c1noc2ccccc12,3.69,
O=C1NS(=O)(=O)c2ccccc21,1.52,
COc1ccc(C(=O)N=c2nc3ccccn3s2)cc1,,5.8 µM (active)
Brc1ccc(N=Nc2ccc3ccccc3n2)cc1,,7.3 µM (active)
Cc1nc(-c2ccc(S(=O)(=O)Nc3ccc(C)c(C)c3)s2)cs1,1.99,
COc1cc(Cl)c(C)cc1NC(=O)COC(=O)c1cc[n+]([O-])cc1,-3.12,
O=c1c2ccccc2cnn1-c1nc2ccccc2[nH]1,,2.59 µM (active)
Cc1ccccc1OC1=NS(=O)(=O)c2ccccc21,-2.81,
COc1ccc2c(c1)c1ccc3c(c1n2C)C(=O)C=CC3=O,-11.3,

Compound,"activity, negative = inhibition [%]",Potency
Nc1ccc2nc(-c3ccccc3)sc2c1,,11.6 µM (active)
Cc1cc2c(s1)c1cnn(Cc3ccccc3F)c(=O)c1n2C,,inactive
Nc1cc(S(=O)(=O)N2CCN(S(=O)(=O)c3ccc4c(c3)OCCO4)CC2)ccn1,-17.1,
Cc1ccc(NS(=O)(=O)c2ccc3c(c2)n(C)c(=O)n3C)cc1C,-0.468,
O=C1CCc2cc(S(=O)(=O)Nc3ccccc3Cl)ccc2N1,-4.09,
Cc1cc(O)c(-c2cc(O)c(C)cc2O)cc1O,-3.34,
O=C(Nc1cccc(O)c1)C(=O)Nc1ccccn1,,20.6 µM (active)
Cc1ccsc1C(=O)Nc1nc2ccccc2[nH]1,,16.3 µM (active)
Cc1sc2nc(CN3CCN(c4ccc(O)cc4)CC3)[nH]c(=O)c2c1C,0.226,
O=C(c1ccccc1)n1c(=S)nc2ccccn21,,5.17 µM (active)
O=C1C(Cl)=C(NC(=O)c2ccccc2)C(=O)C(Cl)=C1NC(=O)c1ccccc1,-11.6,
COc1ccccc1N1C(=O)c2ccccc2C1=O,0.884,
COc1cccc(Cn2ncc3c4sc(S(C)=O)cc4n(C)c3c2=O)c1 (stereo not given),,inactive
COc1cc(N2C(=O)C=CC2=O)c(OC)cc1Cl,-4.86,
Cc1ccccc1N=CC1=C(O)c2ccccc2C1=O,,11.6 µM (active)
CCOC(=O)C(C(C)=O)c1c(Br)c(O)c(O)c2c(C(=O)c3ccc(C)cc3)coc12 (stereo not given),-3.92,
Cc1ccc(S(=O)(=O)/N=C2/C=C(Sc3ncn[nH]3)C(=O)c3ccccc32)cc1,-6.43,
Cc1ccc(C)c(OC2=NS(=O)(=O)c3ccccc32)c1,,inactive
CC(=O)Nc1cccc(S(=O)(=O)Nc2ccc(C)c(C)c2)c1,-3.96,
Cc1ccc(NS(=O)(=O)c2cc3c(cc2-c2cn[nH]c2)NC(=O)CO3)cc1C,2.46,
